The text below walks through data of article PMC7862700, “An all-to-all approach to the identification of sequence-specific readers for epigenetic DNA modifications on cytosine”.

Common to all, as to test: DAPPL (digital affinity profiling via proximity ligation, sequencing); 10 mM Tris-HCl pH 7.5, 50 mM NaCl, 1 mM DTT, 4% glycerol, room temperature, 30 min; GST-TFs on glutathione beads, 16-mer random dsDNA library, 0.1% formaldehyde crosslink after washing; high values mean tight binding
The target of one experiment is T1, FEV (Homo sapiens, UniProt Q99581 1-238).
T1 sequence: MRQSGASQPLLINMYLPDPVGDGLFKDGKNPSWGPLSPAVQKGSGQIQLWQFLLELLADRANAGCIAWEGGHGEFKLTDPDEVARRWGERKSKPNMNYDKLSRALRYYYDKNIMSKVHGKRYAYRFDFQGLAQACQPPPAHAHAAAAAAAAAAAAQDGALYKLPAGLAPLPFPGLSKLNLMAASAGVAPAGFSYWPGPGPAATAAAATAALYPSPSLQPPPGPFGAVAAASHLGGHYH
Conditions: protein: recombinant; tags: N-terminal GST; dsDNA, one strand shown. An outline of the steps: (§1)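 Human transcription factors carrying a GST fusion were produced in yeast, bound to glutathione beads, tagged with DNA barcodes and pooled together with a tag-only sample. Each pool was held with 200 nmole of a random double-stranded 16-mer DNA library in Tris/NaCl/DTT/glycerol buffer for 30 min at room temperature, then washed, crosslinked in 0.1% formaldehyde, proximity-ligated with BsaI/T4 ligase (1 h, 37 °C), PCR-amplified and sequenced on an Illumina NextSeq500. Binding signal is the read frequency of each hexamer for a given factor divided by its frequency in the tag-only sample.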

The target of a further experiment is ETV5 (Homo sapiens, UniProt P41161 1-510). Conditions: protein: recombinant; tags: N-terminal GST; dsDNA, one strand shown. A digest of the protocol:
as §1

The target in a further experiment is HSF1 (Homo sapiens, UniProt Q00613 1-529). Conditions: protein: recombinant; tags: N-terminal GST; chain copies: 3; dsDNA, one strand shown. A digest of the protocol:
as §1

The next experiment concerns the target T2, SPIC (Homo sapiens, UniProt Q8N5J4 1-248).
T2 sequence: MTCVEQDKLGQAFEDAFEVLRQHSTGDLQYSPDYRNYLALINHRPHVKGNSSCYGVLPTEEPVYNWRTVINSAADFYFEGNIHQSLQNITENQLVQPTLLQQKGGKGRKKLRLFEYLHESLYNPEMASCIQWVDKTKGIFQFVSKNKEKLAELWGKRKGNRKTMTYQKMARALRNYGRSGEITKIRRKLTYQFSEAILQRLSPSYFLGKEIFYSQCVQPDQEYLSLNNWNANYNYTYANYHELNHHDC
Conditions: protein: recombinant; tags: N-terminal GST; dsDNA, one strand shown. An outline of the steps: as §1

A further experiment has as its target ELF4 (Homo sapiens, UniProt Q99607 1-663). Conditions: protein: recombinant; tags: N-terminal GST; dsDNA, one strand shown. A digest of the protocol:
as §1

In the next experiment the target is T3, ELK4 (Homo sapiens, UniProt P28324-2 1-405).
T3 sequence: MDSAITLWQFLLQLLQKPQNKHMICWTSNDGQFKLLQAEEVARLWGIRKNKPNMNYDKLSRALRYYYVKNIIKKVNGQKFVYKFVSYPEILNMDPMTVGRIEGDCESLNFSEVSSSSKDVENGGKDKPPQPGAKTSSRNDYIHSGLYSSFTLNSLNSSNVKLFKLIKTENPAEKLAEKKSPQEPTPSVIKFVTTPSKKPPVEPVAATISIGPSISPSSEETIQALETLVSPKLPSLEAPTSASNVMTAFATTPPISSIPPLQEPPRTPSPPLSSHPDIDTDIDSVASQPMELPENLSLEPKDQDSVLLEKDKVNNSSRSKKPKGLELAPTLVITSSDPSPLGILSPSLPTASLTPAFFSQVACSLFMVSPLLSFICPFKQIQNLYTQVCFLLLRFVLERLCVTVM
Conditions: protein: recombinant; tags: N-terminal GST; dsDNA, one strand shown. A digest of the protocol:
as §1

Another experiment has as its target T4, ETV2 (Homo sapiens, UniProt O00321 1-342).
T4 sequence: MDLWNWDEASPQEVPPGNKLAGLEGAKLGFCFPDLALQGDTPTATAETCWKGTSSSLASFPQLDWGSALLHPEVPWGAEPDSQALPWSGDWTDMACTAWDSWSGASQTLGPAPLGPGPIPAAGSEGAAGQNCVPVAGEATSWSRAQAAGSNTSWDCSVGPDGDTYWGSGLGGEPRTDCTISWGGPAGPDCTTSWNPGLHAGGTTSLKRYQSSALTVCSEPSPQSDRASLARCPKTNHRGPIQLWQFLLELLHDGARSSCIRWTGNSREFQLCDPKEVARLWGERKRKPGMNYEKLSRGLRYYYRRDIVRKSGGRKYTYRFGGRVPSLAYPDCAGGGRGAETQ
Conditions: protein: recombinant; tags: N-terminal GST; dsDNA, one strand shown. An outline of the steps:
as §1

Another experiment deals with T5, ELF3 (Homo sapiens, UniProt P78545 1-371).
T5 sequence: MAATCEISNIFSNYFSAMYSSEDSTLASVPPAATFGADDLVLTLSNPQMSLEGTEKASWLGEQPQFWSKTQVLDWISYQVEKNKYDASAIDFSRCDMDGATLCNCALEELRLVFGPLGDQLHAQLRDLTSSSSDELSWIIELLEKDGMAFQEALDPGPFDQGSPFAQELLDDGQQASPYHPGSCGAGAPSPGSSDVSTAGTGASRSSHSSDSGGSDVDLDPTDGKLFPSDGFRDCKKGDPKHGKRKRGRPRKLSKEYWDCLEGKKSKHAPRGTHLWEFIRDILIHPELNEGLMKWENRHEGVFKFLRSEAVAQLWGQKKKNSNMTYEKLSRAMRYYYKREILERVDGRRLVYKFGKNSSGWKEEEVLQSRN
Conditions: protein: recombinant; tags: N-terminal GST; dsDNA, one strand shown. An outline of the steps:
as §1

The target in another experiment is CRX (Homo sapiens, UniProt O43186 1-299). Conditions: protein: recombinant; tags: N-terminal GST; dsDNA, one strand shown. An outline of the steps:
as §1

In the next experiment the target is ETV1 (Homo sapiens, UniProt P50549 1-477). Conditions: protein: recombinant; tags: N-terminal GST; dsDNA, one strand shown. An outline of the steps:
as §1

In the next experiment the target is T6, ERF (Homo sapiens, UniProt P50548 1-548).
T6 sequence: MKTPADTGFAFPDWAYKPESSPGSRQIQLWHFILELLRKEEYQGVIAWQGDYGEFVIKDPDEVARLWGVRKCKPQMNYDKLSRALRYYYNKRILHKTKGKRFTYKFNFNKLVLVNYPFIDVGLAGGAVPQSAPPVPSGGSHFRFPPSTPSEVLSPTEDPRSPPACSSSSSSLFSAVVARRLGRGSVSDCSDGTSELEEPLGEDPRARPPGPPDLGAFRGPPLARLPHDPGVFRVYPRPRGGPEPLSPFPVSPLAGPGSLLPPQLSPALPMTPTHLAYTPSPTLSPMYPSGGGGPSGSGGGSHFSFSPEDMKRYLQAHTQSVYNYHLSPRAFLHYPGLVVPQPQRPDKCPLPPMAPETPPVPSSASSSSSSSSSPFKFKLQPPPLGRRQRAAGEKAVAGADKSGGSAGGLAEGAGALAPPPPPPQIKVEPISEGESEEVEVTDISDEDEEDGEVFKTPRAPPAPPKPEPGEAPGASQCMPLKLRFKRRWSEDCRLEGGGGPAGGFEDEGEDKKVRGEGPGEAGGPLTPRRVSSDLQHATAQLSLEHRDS
Conditions: protein: recombinant; tags: N-terminal GST; dsDNA, one strand shown. An outline of the steps: as §1

Another experiment concerns the target T7, ETV3L (Homo sapiens, UniProt Q6ZN32 1-361).
T7 sequence: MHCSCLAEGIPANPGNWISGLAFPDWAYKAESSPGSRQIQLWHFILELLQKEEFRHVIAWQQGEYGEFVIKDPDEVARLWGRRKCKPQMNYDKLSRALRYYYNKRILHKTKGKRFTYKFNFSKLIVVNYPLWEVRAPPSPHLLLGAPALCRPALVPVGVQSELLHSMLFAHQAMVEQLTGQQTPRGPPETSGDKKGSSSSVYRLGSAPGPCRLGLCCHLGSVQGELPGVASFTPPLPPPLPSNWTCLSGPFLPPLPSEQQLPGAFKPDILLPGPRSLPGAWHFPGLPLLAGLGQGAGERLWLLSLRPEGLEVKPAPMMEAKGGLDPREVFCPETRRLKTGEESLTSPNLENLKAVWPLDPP
Conditions: protein: recombinant; tags: N-terminal GST; dsDNA, one strand shown. An outline of the steps:
as §1

The target in a further experiment is T8, ETS2 (Homo sapiens, UniProt P15036 1-469).
T8 sequence: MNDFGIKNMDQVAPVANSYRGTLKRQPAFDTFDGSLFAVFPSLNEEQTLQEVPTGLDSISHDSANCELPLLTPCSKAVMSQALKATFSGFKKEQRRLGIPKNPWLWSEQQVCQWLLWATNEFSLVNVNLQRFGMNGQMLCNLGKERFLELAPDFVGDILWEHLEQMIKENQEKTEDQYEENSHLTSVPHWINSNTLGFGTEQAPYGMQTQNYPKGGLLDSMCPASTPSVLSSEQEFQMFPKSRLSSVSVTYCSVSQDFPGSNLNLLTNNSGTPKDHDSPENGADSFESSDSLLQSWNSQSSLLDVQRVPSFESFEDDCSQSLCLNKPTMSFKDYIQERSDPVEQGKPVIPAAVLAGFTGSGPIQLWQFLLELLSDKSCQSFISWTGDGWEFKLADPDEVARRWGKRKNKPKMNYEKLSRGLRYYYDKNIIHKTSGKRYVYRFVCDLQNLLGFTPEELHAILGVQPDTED
Conditions: protein: recombinant; tags: N-terminal GST; dsDNA, one strand shown. An outline of the steps:
as §1

Another experiment concerns the target T9, SPDEF (Homo sapiens, UniProt O95238 1-335).
T9 sequence: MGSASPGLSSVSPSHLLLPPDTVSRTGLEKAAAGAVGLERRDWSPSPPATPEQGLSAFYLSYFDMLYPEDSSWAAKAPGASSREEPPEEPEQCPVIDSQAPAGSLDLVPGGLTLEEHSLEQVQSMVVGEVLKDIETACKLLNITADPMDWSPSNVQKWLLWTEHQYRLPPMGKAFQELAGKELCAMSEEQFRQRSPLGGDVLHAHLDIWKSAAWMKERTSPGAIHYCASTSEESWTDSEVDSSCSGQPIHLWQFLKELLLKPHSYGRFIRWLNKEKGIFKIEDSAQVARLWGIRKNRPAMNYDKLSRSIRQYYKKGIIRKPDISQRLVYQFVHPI
Conditions: protein: recombinant; tags: N-terminal GST; dsDNA, one strand shown. A digest of the protocol:
as §1

A further experiment addresses T10, ETV7 (Homo sapiens, UniProt Q9Y603 1-341).
T10 sequence: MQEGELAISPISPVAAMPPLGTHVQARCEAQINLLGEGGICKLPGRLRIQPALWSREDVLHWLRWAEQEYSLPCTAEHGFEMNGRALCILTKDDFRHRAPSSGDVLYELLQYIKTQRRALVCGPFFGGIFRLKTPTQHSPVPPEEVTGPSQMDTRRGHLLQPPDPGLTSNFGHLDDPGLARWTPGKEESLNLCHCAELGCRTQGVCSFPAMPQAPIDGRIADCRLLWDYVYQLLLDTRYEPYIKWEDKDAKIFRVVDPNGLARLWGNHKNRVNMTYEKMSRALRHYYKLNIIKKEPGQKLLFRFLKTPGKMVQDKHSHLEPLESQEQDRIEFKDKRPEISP
Conditions: protein: recombinant; tags: N-terminal GST; dsDNA, one strand shown. An outline of the steps:
as §1

Another experiment deals with T11, ELF5 (Homo sapiens, UniProt Q9UKW6-2 1-255).
T11 sequence: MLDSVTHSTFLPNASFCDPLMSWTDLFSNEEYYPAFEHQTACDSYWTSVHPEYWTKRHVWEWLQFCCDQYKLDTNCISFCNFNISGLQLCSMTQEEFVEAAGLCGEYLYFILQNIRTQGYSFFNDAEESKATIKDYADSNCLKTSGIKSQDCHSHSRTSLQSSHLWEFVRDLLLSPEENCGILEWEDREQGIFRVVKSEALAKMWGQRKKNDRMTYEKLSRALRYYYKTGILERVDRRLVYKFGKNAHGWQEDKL
Conditions: protein: recombinant; tags: N-terminal GST; dsDNA, one strand shown. A digest of the protocol: as §1

For another experiment, the target named is T12, ETV3 (Homo sapiens, UniProt P41162-2 1-143).
T12 sequence: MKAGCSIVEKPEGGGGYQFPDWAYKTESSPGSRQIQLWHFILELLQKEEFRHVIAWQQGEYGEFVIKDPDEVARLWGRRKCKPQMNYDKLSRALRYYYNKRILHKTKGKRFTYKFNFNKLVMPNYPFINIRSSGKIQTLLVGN
Conditions: protein: recombinant; tags: N-terminal GST; dsDNA, one strand shown. A digest of the protocol:
as §1

The target of a further experiment is ETV6 (Homo sapiens, UniProt P41212 1-452). Conditions: protein: recombinant; tags: N-terminal GST; dsDNA, one strand shown. An outline of the steps:
as §1

ETV1, sequence (P50549 whole entry): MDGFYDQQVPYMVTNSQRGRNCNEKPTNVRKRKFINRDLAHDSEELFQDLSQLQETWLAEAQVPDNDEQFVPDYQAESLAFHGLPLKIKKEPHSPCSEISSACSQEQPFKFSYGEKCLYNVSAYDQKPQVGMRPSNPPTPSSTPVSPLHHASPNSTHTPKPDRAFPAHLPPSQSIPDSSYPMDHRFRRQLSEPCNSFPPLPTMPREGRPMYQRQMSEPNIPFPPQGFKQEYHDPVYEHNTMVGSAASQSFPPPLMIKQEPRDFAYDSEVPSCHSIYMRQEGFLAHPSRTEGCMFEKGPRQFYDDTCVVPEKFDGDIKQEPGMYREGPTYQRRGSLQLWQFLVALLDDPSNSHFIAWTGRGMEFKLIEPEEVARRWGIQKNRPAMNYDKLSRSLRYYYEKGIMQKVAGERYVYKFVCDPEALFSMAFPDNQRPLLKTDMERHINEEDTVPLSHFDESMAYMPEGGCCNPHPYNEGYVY
CRX, sequence (O43186 whole entry): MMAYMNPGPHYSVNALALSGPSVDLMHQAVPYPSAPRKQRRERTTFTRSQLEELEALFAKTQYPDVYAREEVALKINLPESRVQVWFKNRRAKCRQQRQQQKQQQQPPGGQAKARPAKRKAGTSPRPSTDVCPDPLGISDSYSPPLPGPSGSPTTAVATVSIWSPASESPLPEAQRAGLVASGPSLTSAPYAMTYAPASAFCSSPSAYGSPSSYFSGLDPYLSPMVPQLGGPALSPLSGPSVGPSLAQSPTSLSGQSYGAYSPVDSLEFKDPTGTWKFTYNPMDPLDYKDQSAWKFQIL
ELF4, sequence (Q99607 whole entry): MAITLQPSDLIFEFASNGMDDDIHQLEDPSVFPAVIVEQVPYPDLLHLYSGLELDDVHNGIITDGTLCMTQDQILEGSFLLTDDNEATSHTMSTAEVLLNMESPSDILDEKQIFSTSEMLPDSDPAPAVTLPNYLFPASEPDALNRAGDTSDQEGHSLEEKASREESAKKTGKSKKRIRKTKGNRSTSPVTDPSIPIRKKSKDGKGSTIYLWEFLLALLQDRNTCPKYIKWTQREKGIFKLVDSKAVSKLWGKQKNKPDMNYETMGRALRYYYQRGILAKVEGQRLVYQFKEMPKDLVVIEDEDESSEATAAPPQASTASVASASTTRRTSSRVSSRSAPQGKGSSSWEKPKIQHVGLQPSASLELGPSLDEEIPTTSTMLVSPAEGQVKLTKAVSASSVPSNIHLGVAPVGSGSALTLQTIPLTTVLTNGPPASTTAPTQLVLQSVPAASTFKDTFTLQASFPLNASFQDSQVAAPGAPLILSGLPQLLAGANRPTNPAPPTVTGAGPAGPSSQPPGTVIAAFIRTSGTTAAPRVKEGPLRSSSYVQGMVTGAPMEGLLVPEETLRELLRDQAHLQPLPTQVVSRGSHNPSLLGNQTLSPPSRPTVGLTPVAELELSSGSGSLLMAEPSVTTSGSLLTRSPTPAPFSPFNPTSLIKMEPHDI
ETV6, sequence (P41212 whole entry): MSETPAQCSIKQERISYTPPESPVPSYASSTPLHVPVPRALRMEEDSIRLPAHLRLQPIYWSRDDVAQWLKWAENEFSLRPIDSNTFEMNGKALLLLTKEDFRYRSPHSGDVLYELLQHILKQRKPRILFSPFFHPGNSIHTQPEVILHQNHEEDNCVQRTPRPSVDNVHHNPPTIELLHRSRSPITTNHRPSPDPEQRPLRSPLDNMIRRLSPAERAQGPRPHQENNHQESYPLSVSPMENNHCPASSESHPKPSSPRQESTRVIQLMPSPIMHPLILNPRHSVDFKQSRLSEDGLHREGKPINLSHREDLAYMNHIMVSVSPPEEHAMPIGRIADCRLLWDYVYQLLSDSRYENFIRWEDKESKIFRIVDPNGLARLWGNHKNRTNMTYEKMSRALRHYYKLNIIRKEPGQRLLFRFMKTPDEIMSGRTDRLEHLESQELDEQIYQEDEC
HSF1, sequence (Q00613 whole entry): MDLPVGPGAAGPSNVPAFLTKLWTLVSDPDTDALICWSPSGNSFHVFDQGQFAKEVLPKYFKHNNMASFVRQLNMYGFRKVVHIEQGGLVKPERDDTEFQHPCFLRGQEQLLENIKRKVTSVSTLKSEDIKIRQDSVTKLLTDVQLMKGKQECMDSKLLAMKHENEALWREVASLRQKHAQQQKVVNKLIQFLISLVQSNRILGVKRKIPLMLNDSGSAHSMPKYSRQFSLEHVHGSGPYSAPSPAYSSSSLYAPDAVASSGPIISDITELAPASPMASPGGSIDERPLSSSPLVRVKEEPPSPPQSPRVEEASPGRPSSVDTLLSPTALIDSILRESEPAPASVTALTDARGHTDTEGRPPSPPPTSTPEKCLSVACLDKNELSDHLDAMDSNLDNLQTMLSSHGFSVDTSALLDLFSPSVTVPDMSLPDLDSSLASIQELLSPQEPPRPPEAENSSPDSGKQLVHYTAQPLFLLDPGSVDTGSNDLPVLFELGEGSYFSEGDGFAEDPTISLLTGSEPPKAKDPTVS
ETV5, sequence (P41161 whole entry): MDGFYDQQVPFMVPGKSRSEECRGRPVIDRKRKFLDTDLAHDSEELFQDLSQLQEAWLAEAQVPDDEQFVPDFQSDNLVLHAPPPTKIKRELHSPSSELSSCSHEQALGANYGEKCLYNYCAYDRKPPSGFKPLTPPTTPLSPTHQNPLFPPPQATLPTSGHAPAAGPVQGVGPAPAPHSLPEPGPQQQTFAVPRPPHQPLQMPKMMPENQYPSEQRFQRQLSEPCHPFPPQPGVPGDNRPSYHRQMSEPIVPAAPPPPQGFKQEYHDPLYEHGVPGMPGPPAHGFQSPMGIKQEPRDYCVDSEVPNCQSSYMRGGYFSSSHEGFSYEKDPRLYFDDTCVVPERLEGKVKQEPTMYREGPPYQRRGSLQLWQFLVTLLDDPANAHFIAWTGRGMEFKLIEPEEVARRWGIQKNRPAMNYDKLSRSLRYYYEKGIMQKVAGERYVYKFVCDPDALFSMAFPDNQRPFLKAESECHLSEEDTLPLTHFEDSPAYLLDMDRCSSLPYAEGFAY

Consider TCTCGT, for which the binding signal in the experiment with FEV is 1.21 fold enrichment (6-mer frequency, TF over GST control); in the experiment with ETV5 it was 1.1 fold enrichment (6-mer frequency, TF over GST control); in the experiment with HSF1, 2.01 fold enrichment (6-mer frequency, TF over GST control); with SPIC it was 1.31 fold enrichment (6-mer frequency, TF over GST control); in the experiment with ELF4 it was 1.24 fold enrichment (6-mer frequency, TF over GST control); with ELK4, 1.3 fold enrichment (6-mer frequency, TF over GST control). Besides, the binding signal was 1.27 fold enrichment (6-mer frequency, TF over GST control) with ETV2; 1.65 fold enrichment (6-mer frequency, TF over GST control) with ELF3; 1.35 fold enrichment (6-mer frequency, TF over GST control) in the experiment with CRX; 1.27 fold enrichment (6-mer frequency, TF over GST control) with ETV1; 1.16 fold enrichment (6-mer frequency, TF over GST control) with ERF; 1.21 fold enrichment (6-mer frequency, TF over GST control) with ETV3L. The binding signal with ETS2 was 1.34 fold enrichment (6-mer frequency, TF over GST control); in the experiment with SPDEF, 1.15 fold enrichment (6-mer frequency, TF over GST control); with ETV7, 1.2 fold enrichment (6-mer frequency, TF over GST control); with ELF5, 1.24 fold enrichment (6-mer frequency, TF over GST control); in the experiment with ETV3 it was 1.03 fold enrichment (6-mer frequency, TF over GST control); with ETV6 it was 1.18 fold enrichment (6-mer frequency, TF over GST control).
